Reference: the supplement of paper PMC7411640
Where a name gives a salt, the structure may show the parent alone.

Test system: MDA-MB-468
Test: phospho-S6 immunofluorescence (DAPI-normalised), per-plate z-score; higher = higher phospho-S6 signal (less pathway suppression)
Conditions: 24 h
Description: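 GPCR-targeted compound library (MedChemExpress HY-L006) tested on MDA-MB-468 PTEN-null TNBC cells in 384-well plates at 0.1, 1 or 10 uM, combined with vehicle, GDC0941 450 nM or lapatinib 1 uM, for 24 h. Phospho-S6 (S240/244) immunofluorescence normalised to DAPI and expressed as a per-plate z-score; values are the mean of biological triplicates.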

In the case of `N[C@]1(C(=O)O)CC[C@H](C(=O)O)C1` [trans-ACPD] (compound 10 µM), the “phospho-S6 immunofluorescence (z-score)” value (co-treatment: GDC0941 450 nM) is reported as 0.3, the “phospho-S6 immunofluorescence (z-score)” value (co-treatment: lapatinib 1 uM) is reported as 0.1 and the “phospho-S6 immunofluorescence (z-score)” value (co-treatment: vehicle) is reported as -0.68.
In the case of `CN1C[C@H](C(=O)N[C@]2(C)O[C@@]3(O)[C@@H]4CCCN4C(=O)[C@H](Cc4ccccc4)N3C2=O)C[C@@H]2c3cccc4[nH]cc(c34)C[C@H]21` [Dihydroergotamine (mesylate)] (compound 10 µM), the “phospho-S6 immunofluorescence (z-score)” value (co-treatment: GDC0941 450 nM) is reported as 1.05, the “phospho-S6 immunofluorescence (z-score)” value (co-treatment: lapatinib 1 uM) is reported as 0 and the “phospho-S6 immunofluorescence (z-score)” value (co-treatment: vehicle) is reported as 0.86.
For `CC(C)(C)NCC(O)c1ccc(O)cc1Cl` (centres undefined) (compound 10 µM), the “phospho-S6 immunofluorescence (z-score)” value (co-treatment: GDC0941 450 nM) was 0.77, the “phospho-S6 immunofluorescence (z-score)” value (co-treatment: lapatinib 1 uM) was 0.7 and the “phospho-S6 immunofluorescence (z-score)” value (co-treatment: vehicle) was 0.14.
With `O=C(O[C@H]1C[C@H]2CC[C@@H](C1)[N+]21CCCC1)C(O)(c1ccccc1)c1ccccc1` [Trospium (chloride)] (compound 10 µM) the “phospho-S6 immunofluorescence (z-score)” value (co-treatment: GDC0941 450 nM) was -0.76, the “phospho-S6 immunofluorescence (z-score)” value (co-treatment: lapatinib 1 uM) was 0.26 and the “phospho-S6 immunofluorescence (z-score)” value (co-treatment: vehicle) was -1.07.
With `COc1ccc2c(c1)[C@]13CCCC[C@@H]1[C@H](C2)N(C)CC3` [Dextromethorphan (hydrobromide hydrate)] (compound 10 µM) the “phospho-S6 immunofluorescence (z-score)” value (co-treatment: GDC0941 450 nM) was -0.24, the “phospho-S6 immunofluorescence (z-score)” value (co-treatment: lapatinib 1 uM) was -0.31 and the “phospho-S6 immunofluorescence (z-score)” value (co-treatment: vehicle) was 0.42.
In the case of `Cc1cccc([C@H](C)c2c[nH]cn2)c1C` [Dexmedetomidine (hydrochloride)] (compound 10 µM), the “phospho-S6 immunofluorescence (z-score)” value (co-treatment: GDC0941 450 nM) is reported as 0.32, the “phospho-S6 immunofluorescence (z-score)” value (co-treatment: lapatinib 1 uM) is reported as 0.38 and the “phospho-S6 immunofluorescence (z-score)” value (co-treatment: vehicle) is reported as 1.08.
`Cc1ccc2c(c1)[C@]13CCCC[C@@H]1[C@H](C2)N(C)CC3` [Dimemorfan (phosphate)] (compound 10 µM) was tested, and the “phospho-S6 immunofluorescence (z-score)” value (co-treatment: GDC0941 450 nM) was 0.3, the “phospho-S6 immunofluorescence (z-score)” value (co-treatment: lapatinib 1 uM) was 0.09 and the “phospho-S6 immunofluorescence (z-score)” value (co-treatment: vehicle) was 0.76.
For `CN1[C@@H]2CC(O)C[C@H]1[C@@H]1O[C@@H]12` (some centres undefined) [Scopine (hydrochloride)] (compound 10 µM), the “phospho-S6 immunofluorescence (z-score)” value (co-treatment: GDC0941 450 nM) was 1.05, the “phospho-S6 immunofluorescence (z-score)” value (co-treatment: lapatinib 1 uM) was 0.28 and the “phospho-S6 immunofluorescence (z-score)” value (co-treatment: vehicle) was -1.09.
`CSCC[C@H](NC(=O)[C@H](Cc1ccccc1)NC(=O)CNC(=O)CNC(=O)[C@@H](N)Cc1ccc(O)cc1)C(=O)O` (compound 10 µM) was tested, and the “phospho-S6 immunofluorescence (z-score)” value (co-treatment: GDC0941 450 nM) was -0.41, the “phospho-S6 immunofluorescence (z-score)” value (co-treatment: lapatinib 1 uM) was -0.12 and the “phospho-S6 immunofluorescence (z-score)” value (co-treatment: vehicle) was -0.05.
For `CN(C)CCN(C)CCc1ccc(Cl)c(Cl)c1` [BD-1047 (dihydrobromide)] (compound 10 µM), the “phospho-S6 immunofluorescence (z-score)” value (co-treatment: GDC0941 450 nM) was 0.39, the “phospho-S6 immunofluorescence (z-score)” value (co-treatment: lapatinib 1 uM) was -1.41 and the “phospho-S6 immunofluorescence (z-score)” value (co-treatment: vehicle) was -0.85.
`Cc1ncc(CN2CC=C(c3ccccc3)CC2)c(N)n1` [Ro 10-5824 (dihydrochloride)] (compound 10 µM) was tested, and the “phospho-S6 immunofluorescence (z-score)” value (co-treatment: GDC0941 450 nM) was -1.36, the “phospho-S6 immunofluorescence (z-score)” value (co-treatment: lapatinib 1 uM) was -1.65 and the “phospho-S6 immunofluorescence (z-score)” value (co-treatment: vehicle) was 0.42.
`O=C1CC[C@@]2(O)[C@H]3Cc4ccc(O)c5c4[C@@]2(CCN3CC2CC2)[C@H]1O5` [Naltrexone (Hydrochloride)] (compound 10 µM) was tested, and the “phospho-S6 immunofluorescence (z-score)” value (co-treatment: GDC0941 450 nM) was 0.88, the “phospho-S6 immunofluorescence (z-score)” value (co-treatment: lapatinib 1 uM) was 0.25 and the “phospho-S6 immunofluorescence (z-score)” value (co-treatment: vehicle) was 1.41.
`CNC(C)Cc1ccccc1OC` (centres undefined) [Methoxyphenamine (Hydrochloride)] (compound 10 µM) was tested, and the “phospho-S6 immunofluorescence (z-score)” value (co-treatment: GDC0941 450 nM) was 0.57, the “phospho-S6 immunofluorescence (z-score)” value (co-treatment: lapatinib 1 uM) was -0.2 and the “phospho-S6 immunofluorescence (z-score)” value (co-treatment: vehicle) was 0.23.
